Assay outcomes from PubChem.
Hits are enriched below; roughly 8.5% of the tested compounds scored in any of these assays.
JMJD2E inh: blocks human JMJD2E demethylase activity. B2RXH2. JMJD2E catalytic domain, FDH-coupled NADH fluorescence (FDH is formaldehyde dehydrogenase). Potency, µM (doses to about 57.1 µM), for inactives: at the top dose activity change, negative = inhibition, hits mostly inhibitors. 1.6% of 230,000 active. AID 2147; active means well fitted inhibition curve with a large enough effect, not every such curve was filed as active; inconclusive means small, poorly fitted or top-dose-only effect, or another doubt; inactive means no such curve, though single readings can be large or run the other way;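 further: potency means the concentration at half of the fitted maximal effect; 0% = wells with enzyme and -100% = buffer wells without enzyme; nearly all actives have a fitted effect of over 50% in size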
Target sequence (B2RXH2 1-337 limits assumed): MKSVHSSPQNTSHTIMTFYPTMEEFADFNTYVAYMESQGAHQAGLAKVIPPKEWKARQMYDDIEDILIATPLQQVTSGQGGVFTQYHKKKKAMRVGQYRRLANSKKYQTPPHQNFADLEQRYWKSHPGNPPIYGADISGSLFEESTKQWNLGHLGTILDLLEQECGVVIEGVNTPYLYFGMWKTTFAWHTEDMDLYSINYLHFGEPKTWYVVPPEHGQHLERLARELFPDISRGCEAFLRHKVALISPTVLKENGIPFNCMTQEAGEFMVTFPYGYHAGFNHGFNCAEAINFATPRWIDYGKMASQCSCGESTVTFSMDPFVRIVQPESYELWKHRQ
RGS12 GoLoco inh: inhibitors of human Gai1-RGS12 GoLoco interaction (red fluorophore). 0.44% of 230,000 active. Gai1:RGS12 GoLoco peptide FP, rhodamine, 10 min. AID 880. Potency, µM (doses to about 61.6 µM), without a hit: at the top dose activity, negative = inhibition, actives largely listed as inhibitors. P63096; active means well fitted inhibition curve with a large enough effect, not every such curve was filed as active; inactive means no such curve, though single readings can be large or run the other way; further: potency means the concentration at half of the fitted maximal effect; nearly all actives have a fitted effect of over 30% in size
ALDH1A1 block: inhibitors of human aldehyde dehydrogenase 1A1; Purified ALDH1A1, NADH fluorescence, propionaldehyde substrate; Potency, µM (series often up to 75.3 µM), for the others: top-dose activity, negative = inhibition, actives largely listed as inhibitors; 7.3% of 220,000 active; AID 1030; active means well fitted inhibition curve with a large enough effect, not every such curve was filed as active; inconclusive means small, poorly fitted or top-dose-only effect, or another doubt; inactive means no such curve, though single readings can be large or run the other way;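 further: potency means the concentration at half of the fitted maximal effect; plate controls were no enzyme wells and a reference inhibitor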
Sfp inh: Sfp phosphopantetheinyl transferase inhibition; Q9F4F7; Biochemical Sfp PPTase activity, qHTS; Potency, µM, without a hit: largest response in the series, negative = inhibition, hits mostly inhibitors; 3.5% of 310,000 active;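 further: the enzyme is Sfp with the accession as filed and its product quenches rhodamine fluorescence; potency means the concentration at half of the fitted maximal effect; 0% = enzyme reaction without inhibitor and -100% = no enzyme wells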
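Reaction rates are the 30-min fluorescence difference (ex 525, em 598 nm) in wells containing 15 nM Sfp, 5 uM rhodamine-CoA and 12.5 uM BHQ-2-YbbR at pH 7.6 with 10 mM MgCl2.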
Coupling enz: counter-screen for Giardia aldolase inhibitors: coupling enzyme system; coupling enzyme system counterscreen, AmpLite Red fluorescence; activity change, negative = inhibition, % at 58.2 µM, hits read low; 0.67% of 290,000 active; AID 2472; in the data active means activity change below about -30%
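Compounds tested against the coupling enzymes alone at 57.5 uM final; readout was AmpLite Red fluorescence (525/598 nm) after 20 min at RT.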
NPSR antag: antagonists of human neuropeptide S receptor cAMP signaling | CHO-NPSR cells, cAMP TR-FRET, antagonist mode | Potency, µM (highest dose often 38.3 µM), without a hit: at the highest dose activity change, negative = inhibition, usual class: inhibitors | 1% of 220,000 active | AID 1461; further: potency means the concentration at half of the fitted maximal effect; nearly all actives have a fitted effect of over 50% in size
Target sequence (Q6W5P4 whole entry, looked up): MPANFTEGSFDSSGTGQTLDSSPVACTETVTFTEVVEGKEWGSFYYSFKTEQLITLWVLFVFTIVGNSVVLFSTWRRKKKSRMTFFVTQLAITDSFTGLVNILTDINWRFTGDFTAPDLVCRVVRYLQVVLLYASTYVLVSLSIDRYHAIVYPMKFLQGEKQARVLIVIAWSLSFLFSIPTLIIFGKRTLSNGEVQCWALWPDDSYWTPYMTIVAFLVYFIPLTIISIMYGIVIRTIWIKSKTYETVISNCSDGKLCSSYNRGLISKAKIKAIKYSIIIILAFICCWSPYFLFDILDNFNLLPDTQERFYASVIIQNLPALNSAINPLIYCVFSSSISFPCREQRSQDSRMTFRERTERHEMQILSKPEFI
Active calls of the source: *; ! = repeats disagree; [ ] = remark or other dose. Unless noted, the call rests on the fitted dose curve; in most records, active means well fitted curve in the direction sought with a large enough effect; inconclusive means small, poorly fitted or top-dose-only effect, or another doubt; inactive means no such curve, though single readings can be large; an effect the other way counts as inactive or inconclusive. Unless noted, on the % scale 0 is the no-effect control and ±100 the full control effect.

How did Cc1ccc(S(=O)(=O)N2CCN(C(=O)NCc3ccc(C(=O)O)cc3)CC2)cc1 do in these assays?
Sfp inh: 1.3%; Coupling enz: 0.2

What do the screens show for `Cc1nc2cc(Nc3nnc(-c4ccccc4)c4ccccc34)ccc2n1C`?
JMJD2E inh: 2.6%; ALDH1A1 block: -9.3%; Sfp inh: 3.6%; Coupling enz: -2.3; NPSR antag: -19.7%[46.1 µM]

How did O=C(CN1CCN(C(=O)c2ccco2)CC1)Nc1ccc2c(c1)OCCO2 do in these assays?
JMJD2E inh: -1.2%; RGS12 GoLoco inh: 3.9%; ALDH1A1 block: 12.6µM*; Sfp inh: 5.0%; Coupling enz: 1.9; NPSR antag: 9.5%[46.1 µM]

What do the screens show for `Cc1cc2cc(CNS(=O)(=O)N(C)C)ccc2[nH]1`?
JMJD2E inh: inconclusive; RGS12 GoLoco inh: 0.2%; ALDH1A1 block: -5.7%; Sfp inh: -13.1%; Coupling enz: -35.8*; NPSR antag: -5.4%[46.1 µM]

How did CC(=O)N=c1sc2nc3ccccc3nc2n1N(C(C)=O)C(C)=O do in these assays?
JMJD2E inh: inconclusive; RGS12 GoLoco inh: -31.3%; ALDH1A1 block: inconclusive; Sfp inh: 44.7µM*; Coupling enz: -0.7; NPSR antag: 12.6µM*

How did Oc1ccc(/C=N/n2c(COc3ccccc3)n[nH]c2=S)cc1O do in these assays?
Sfp inh: 56.2µM*; Coupling enz: -1.6

How did Nc1nc(-c2ccc3c(c2)CCO3)cs1 do in these assays?
JMJD2E inh: 3.2%; RGS12 GoLoco inh: 5.2%; ALDH1A1 block: 2.1%; Sfp inh: -12.4%; Coupling enz: 0.4; NPSR antag: 8.8%

How did COc1ccc(C(=O)CSc2nccn2C)cc1 do in these assays?
Sfp inh: 56.2µM*; Coupling enz: 0.7

Results for Cc1ccccc1NC(=O)Cc1nnc(SCC(=O)NC2=NCCS2)n1C ?
Sfp inh: 6.7%; Coupling enz: 2.2

What do the screens show for `Cc1cc(-c2cc(C(=O)NCc3ccccc3)on2)nc(S(C)(=O)=O)n1`?
JMJD2E inh: 11.4%; RGS12 GoLoco inh: 6.4%; Sfp inh: 6.2%; Coupling enz: 4.0; NPSR antag: -17.2%

Results for NCCSC1CC(=O)N(c2ccc(Cl)c(Cl)c2)C1=O (stereo unspecified) ?
Sfp inh: -14.0%; Coupling enz: -1.3

What do the screens show for `Cc1cccc(/C=C(\c2nc3ccccc3[nH]2)S(=O)(=O)c2ccccc2)c1`?
JMJD2E inh: -6.4%; RGS12 GoLoco inh: -2.6%; ALDH1A1 block: 22.2%; Sfp inh: -8.1%; Coupling enz: 1.6; NPSR antag: 7.94µM*

How did NNC(=O)c1ccc(CSc2cccc3cccnc23)cc1 do in these assays?
JMJD2E inh: inconclusive; RGS12 GoLoco inh: -3.7%; ALDH1A1 block: inconclusive; Sfp inh: 16.6%; Coupling enz: 0.2; NPSR antag: 6.0%

What do the screens show for `CC(C)CC(=O)Nc1nc2ccc(S(C)(=O)=O)cc2s1`?
JMJD2E inh: -2.0%; RGS12 GoLoco inh: 1.3%; ALDH1A1 block: inconclusive; Sfp inh: 20µM*; Coupling enz: 1.3; NPSR antag: 6.0%

What do the screens show for `COC(=O)c1c(NC(=O)Cc2cccs2)sc(C(=O)N2CCCCC2)c1C`?
JMJD2E inh: -2.2%; RGS12 GoLoco inh: -1.3%; ALDH1A1 block: 4.47µM*; Sfp inh: inconclusive; Coupling enz: 3.6; NPSR antag: -18.5%[46.1 µM]

Results for O=C(c1cnccn1)N1CCC[C@@]2(CCN(C(c3ccccc3)c3ccccc3)C2)C1 ?
RGS12 GoLoco inh: 5.9%; ALDH1A1 block: 1.9%; Sfp inh: 4.4%; Coupling enz: 2.9

How did COc1ccccc1NCc1ccc([N+](=O)[O-])s1 do in these assays?
JMJD2E inh: 0.9%; RGS12 GoLoco inh: 17.4%; ALDH1A1 block: 14.1µM*; Sfp inh: -29.9%; Coupling enz: -0.4; NPSR antag: 11.1%

What do the screens show for `COc1cccc(NC(=O)NC2(C(F)(F)F)Oc3ccccc3O2)c1`?
JMJD2E inh: 5.1%; RGS12 GoLoco inh: -18.1%; ALDH1A1 block: 35.5µM*; Sfp inh: -7.1%; Coupling enz: 2.2; NPSR antag: 18.5%

Results for O=C1C2C3C=CC(C4CC34)C2C(=O)N1c1ccc2c(c1)OCO2 (stereo unspecified) ?
JMJD2E inh: 9.4%; RGS12 GoLoco inh: -6.4%; ALDH1A1 block: inconclusive; Sfp inh: -1.4%; Coupling enz: 2.6; NPSR antag: 20.7%

What do the screens show for `O=C(O)c1ccc(COc2ccccc2/C=C2\NC(=O)N(Cc3ccccc3)C2=O)cc1`?
JMJD2E inh: inconclusive; RGS12 GoLoco inh: 13.1%; ALDH1A1 block: inconclusive; Sfp inh: 9.4%; Coupling enz: 7.1; NPSR antag: -41.3%

Results for Cc1ccc2cc(CN(Cc3cccs3)Cc3nnnn3CC3CCCO3)c(=O)[nH]c2c1 (stereo unspecified) ?
JMJD2E inh: -7.9%; RGS12 GoLoco inh: 22.6%; ALDH1A1 block: 7.94µM*; Sfp inh: -13.9%; Coupling enz: 2.6; NPSR antag: -20.0%[46.1 µM]

Results for O=C(CCN1C(=O)c2ccccc2S1(=O)=O)Nc1ccc(Cl)cc1 ?
Sfp inh: 2.7%; Coupling enz: 2.0

What do the screens show for `O=C(CSc1cn(Cc2ccccc2)c2ccccc12)NCc1ccc(F)cc1`?
JMJD2E inh: 0.2%; RGS12 GoLoco inh: -5.1%; ALDH1A1 block: 7.94µM*; Sfp inh: -4.2%; Coupling enz: 4.2; NPSR antag: -33.0%

What do the screens show for `COc1ccc(/C=C/C(=O)c2ccccc2)cc1Cn1nnc2ccccc21`?
JMJD2E inh: -3.9%; RGS12 GoLoco inh: 5.0%; ALDH1A1 block: inconclusive; Sfp inh: -3.6%; Coupling enz: -0.5; NPSR antag: -34.4%

How did CCONc1ncnc2nonc12 do in these assays?
JMJD2E inh: 1.9%; RGS12 GoLoco inh: 2.0%; ALDH1A1 block: 12.2%; Sfp inh: 19.9%; Coupling enz: 2.8; NPSR antag: 2.3%

What do the screens show for `COc1cc(C(=O)NC(C)c2cccc3ccccc23)cc(OC)c1OC` (stereo unspecified)?
Sfp inh: 10.2%; Coupling enz: 4.9
